# Assay results from PubChem BioAssay (Tox21).
# Unmarked numbers belong to inactive results. Inconclusive results are not listed. A call without a number means that no potency is given here. Active and inactive are the calls of the source. Unless noted, calls follow the shape of the dose curve; as a rule, active = well fitted curve in the direction sought with a large enough effect in the repeat runs; inconclusive = weak or mixed curves; inactive = no such curve, though single readings can be large; an effect the other way counts as inactive or inconclusive.
# Key:
# [1] = qHTS assay to identify small molecule agonists of the hypoxia (HIF-1) signaling pathway - cell viability counter screen (AID 1224844; calls by dose curve; also: nearly all actives have a fitted effect of over 50% in size)
# Procedure, shortened: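 Cells (HRE-bla ME-180, 2,000 per well) sat 5 hrs at 37C, got compound for 17 hrs, were read for CCF4-AM FRET, and were finally lysed with CellTiter-Glo for a 30 min room-temperature luminescence read.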
# [2] = qHTS assay to identify small molecule agonists of H2AX (AID 1224845; active = well fitted activation curve with a large enough effect in the signal ratio in the repeat runs, not every such curve was filed as active; the % refers to the signal ratio)
# Procedure, shortened: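 Wild-type CHO-K1 cells plated overnight, then exposed 3 hr at 37C to compounds at 15 concentrations (0.76% DMSO). Lysed, then HTRF anti-pH2AX(S139)-cryptate/anti-H2AX-d2 detection after 24 hr at room temperature; emissions 665 and 620 nm.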
# [3] = qHTS assay to identify small molecule antagonists of the estrogen related receptor (ERR) signaling pathway from Tox21 library (AID 1224848); also: nearly all actives have a fitted effect of over 50% in size
# Procedure, shortened: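 Screening used an ERR reporter line supplied by NTP, exposed for 18 h at 37 C to library compounds delivered in DMSO. Signal was luciferase luminescence developed with ONE-Glo at room temperature for 30 min.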
# [4] = qHTS assay to identify small molecule agonists of the estrogen related receptor (ERR) signaling pathway from Tox21 library (AID 1224849; calls by dose curve; also: nearly all actives have a fitted effect of over 15% in size); conditions: ERR reporter cell line, ONE-Glo luciferase, 18 h; at 92.4 µM (top of the series) unless noted
# Procedure, shortened: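 Screening used an NTP-provided ERR luciferase cell line. Compounds in DMSO were added 6 h after seeding and left 18 h at 37 C before a 30 min ONE-Glo step and luminescence reading.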
# [5] = qHTS RealTime-Glo MT Cell Viability Assay in HEK293 cells - 32 hour (AID 1224868); also: top concentration of the series differs between compounds; nearly all actives have a fitted effect of over 50% in size
# Procedure, shortened: (§1)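 HEK293 cells were seeded at 600 cells/well together with NanoLuc luciferase and cell-permeant prosubstrate, preincubated 5 h at 37 C/5% CO2, then given compound in DMSO by pintool. Luminescence from viable-cell prosubstrate reduction was read repeatedly over 40 h.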
# [6] = A CellTox Green Cytotoxicity Assay to monitor cytotoxicity in HEK293 cells - 0 hour (AID 1224869); also: nearly all actives have a fitted effect of over 50% in size
# Procedure, shortened: (§2)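 Fluorescence intensity, read at 0, 8, 16, 24, 32 and 40 h of compound treatment, reflected dye binding to DNA of dead HEK293 cells; compounds (23 nL, DMSO) were added 5 h after plating cells with reagent.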
# [7] = qHTS RealTime-Glo MT Cell Viability Assay in HepG2 cells - 40 hour (AID 1224870); also: nearly all actives have a fitted effect of over 50% in size
# Procedure, shortened: (§3)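 HepG2 cells mixed with RealTime-Glo MT reagents (NanoLuc plus cell-permeant prosubstrate) were seeded at 600 cells/well, incubated 5 h at 37 C/5% CO2, then pinned with compounds in DMSO; nonlytic luminescence tracked viability during 40 h treatment.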
# [8] = qHTS RealTime-Glo MT Cell Viability Assay in HEK293 cells - 16 hour (AID 1224872)
# Procedure, shortened: as §1
# [9] = qHTS RealTime-Glo MT Cell Viability Assay in HepG2 cells - 8 hour (AID 1224873); also: nearly all actives have a fitted effect of over 55% in size
# Procedure, shortened: as §3
# [10] = qHTS RealTime-Glo MT Cell Viability Assay in HEK293 cells - 40 hour (AID 1224874); conditions: RealTime-Glo luminescence; max response: active compounds read low; also: nearly all actives have a fitted effect of over 50% in size; also: potency is read from the fitted curve at half-maximal effect
# Procedure, shortened: (§4)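 Viable HEK293 cells reduce a cell-permeant prosubstrate; the product diffuses out and is consumed by NanoLuc in the medium to give light. Compounds went in after a 5 h incubation and plates were read over the treatment course.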
# [11] = A CellTox Green Cytotoxicity Assay to monitor cytotoxicity in HEK293 cells - 24 hour (AID 1224875); also: nearly all actives have a fitted effect of over 45% in size; also: potency is read from the fitted curve at half-maximal effect
# Procedure, shortened: as §2
# [12] = A CellTox Green Cytotoxicity Assay to monitor cytotoxicity in HepG2 cells - 16 hour (AID 1224876); also: nearly all actives have a fitted effect of over 45% in size
# Procedure, shortened: (§5)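 Using 1536-well format, dye-containing HepG2 suspension was seeded, allowed 5 h at 37 C/5% CO2, dosed by pintool with compounds, positive and negative controls, and imaged for fluorescence across 40 h.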
# [13] = qHTS RealTime-Glo MT Cell Viability Assay in HepG2 cells - 32 hour (AID 1224877); also: nearly all actives have a fitted effect of over 55% in size
# Procedure, shortened: (§6)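 HepG2 cells were seeded at 600 cells/well together with NanoLuc luciferase and a cell-permeant prosubstrate, preincubated 5 h at 37 C/5% CO2, then pin-dosed with compounds in DMSO. Nonlytic luminescence from viable cells was read at each time point.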
# [14] = qHTS RealTime-Glo MT Cell Viability Assay in HEK293 cells - 0 hour (AID 1224880); also: top concentration of the series differs between compounds; nearly all actives have a fitted effect of over 45% in size
# Procedure, shortened: as §4
# [15] = qHTS assay to identify small molecule agonists of H2AX - cell viability counter screen (AID 1224847; calls by dose curve; also: top concentration of the series differs between compounds; nearly all actives have a fitted effect of over 30% in size)
# Procedure, shortened: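 For this counter screen, overnight-attached CHO-K1 cells received test compounds (15 concentrations, 0.76% DMSO final); 3 hr later at 37C, CellTiter-Glo reagent was added and luminescence recorded after 30 min at room temperature.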
# [16] = qHTS RealTime-Glo MT Cell Viability Assay in HepG2 cells - 24 hour (AID 1224867); also: nearly all actives have a fitted effect of over 50% in size
# Procedure, shortened: as §6
# [17] = A CellTox Green Cytotoxicity Assay to monitor cytotoxicity in HepG2 cells - 24 hour (AID 1224878); also: nearly all actives have a fitted effect of over 45% in size
# Procedure, shortened: as §5
# [18] = A CellTox Green Cytotoxicity Assay to monitor cytotoxicity in HepG2 cells - 40 hour (AID 1224879); also: nearly all actives have a fitted effect of over 40% in size; also: potency is read from the fitted curve at half-maximal effect
# Procedure, shortened: as §5
# [19] = qHTS assay to identify small molecule agonists of the hypoxia (HIF-1) signaling pathway (AID 1224846; active = well fitted activation curve with a large enough effect in the signal ratio in the repeat runs, not every such curve was filed as active; the % refers to the signal ratio)
# Procedure, shortened: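 A low-serum medium (0.5% dialyzed FBS) holding 2,000 HRE-bla ME-180 cells per well is preincubated for 5 hrs, dosed with compounds by pintool, and kept a further 17 hrs at 37C, 5% CO2 before CCF4-AM FRET detection of beta-lactamase.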
# [20] = A CellTox Green Cytotoxicity Assay to monitor cytotoxicity in HEK293 cells - 40 hour (AID 1224871); also: nearly all actives have a fitted effect of over 45% in size
# Procedure, shortened: as §2
structure (smiles),measurement,setting,value
O=C1CCCCCCCCCCCC(=O)OCCO1,Potency,[1],inactive
same,Potency,[2],inactive
same,Potency,[3],inactive
same,"activity change, positive = activation",[4],1.67%
same,Potency,[5],inactive
same,Potency,[6],inactive
same,Potency,[7],inactive
same,Potency,[8],inactive
same,Potency,[9],inactive
same,max response,[10],-16%
same,Potency,[11],inactive
same,Potency,[12],inactive
same,Potency,[13],inactive
same,Potency,[14],inactive
C[N+]1(C)CCC(OC(=O)C(O)(c2ccccc2)C2CCCC2)C1 (centres undefined),Potency,[1],inactive
same,Potency,[15],inactive
same,Potency,[16],inactive
same,Potency,[7],inactive
same,Potency,[8],inactive
same,max response,[10],3.92%
same,Potency,[11],23.9 µM (active)
same,Potency,[12],inactive
same,Potency,[13],inactive
same,Potency,[17],inactive
same,Potency,[18],inactive
same,Potency,[14],inactive
COCCCN1CCC(NC(=O)c2cc(Cl)c(N)c3c2OCC3)CC1,Potency,[2],inactive
same,Potency,[19],inactive
same,Potency,[15],inactive
same,Potency,[3],inactive
same,"activity change, positive = activation",[4],5.44% [at 42.5 µM]
same,Potency,[16],inactive
same,Potency,[5],inactive
same,Potency,[6],inactive
same,Potency,[7],inactive
same,Potency,[20],inactive
same,Potency,[8],inactive
same,Potency,[9],inactive
same,max response,[10],-14%
same,Potency,[11],inactive
same,Potency,[12],inactive
same,Potency,[13],inactive
same,Potency,[17],inactive
same,Potency,[18],inactive
same,Potency,[14],inactive
CCOc1ccc(N)c([N+](=O)[O-])c1,Potency,[1],inactive
same,Potency,[19],inactive
same,Potency,[15],inactive
same,Potency,[3],inactive
same,"activity change, positive = activation",[4],-0.453%
same,Potency,[16],inactive
same,Potency,[6],inactive
same,Potency,[7],inactive
same,Potency,[20],inactive
same,Potency,[9],inactive
same,Potency,[11],inactive
same,Potency,[12],inactive
same,Potency,[13],inactive
same,Potency,[17],inactive
same,Potency,[18],inactive
same,Potency,[14],inactive
Nc1cc(C(=O)O)c(O)c(S(=O)(=O)O)c1,Potency,[1],inactive
same,Potency,[15],inactive
same,Potency,[3],inactive
same,"activity change, positive = activation",[4],7.51%
same,Potency,[16],inactive
same,Potency,[5],inactive
same,Potency,[6],inactive
same,Potency,[7],inactive
same,Potency,[20],inactive
same,Potency,[8],inactive
same,Potency,[9],inactive
same,max response,[10],9.59%
same,Potency,[11],inactive
same,Potency,[12],inactive
same,Potency,[13],inactive
same,Potency,[17],inactive
same,Potency,[18],inactive
same,Potency,[14],inactive
COc1ccc(C(=O)c2ccc(OC)cc2O)c(O)c1,Potency,[1],inactive
same,Potency,[19],inactive
same,Potency,[3],inactive
same,"activity change, positive = activation",[4],-2.18% (active)
same,Potency,[16],inactive
same,Potency,[6],inactive
same,Potency,[7],inactive
same,Potency,[9],inactive
same,Potency,[10],24.7 µM (active)
same,Potency,[13],inactive
same,Potency,[18],15.6 µM (active)
same,Potency,[14],inactive
CCCCC,Potency,[1],inactive
same,Potency,[2],inactive
same,Potency,[16],inactive
same,Potency,[5],inactive
same,Potency,[7],inactive
same,Potency,[8],inactive
same,Potency,[9],inactive
same,max response,[10],0.575%
same,Potency,[12],inactive
same,Potency,[13],inactive
same,Potency,[17],inactive
same,Potency,[18],inactive
same,Potency,[14],inactive
